The results in this text go back to ChEMBL document CHEMBL2218924, “A broad activity screen in support of a chemogenomic map for kinase signalling research and drug discovery” (Biochem J, 2013).

For assay [1], the target named is Calcium/calmodulin-dependent protein kinase type II subunit beta (Homo sapiens) (UniProt Q13554). The settings on record: at 1 µM.
Assay [2] has the same target. The settings on record: at 10 µM.
Assay [3] deals with Calcium/calmodulin-dependent protein kinase type II subunit delta (Homo sapiens) (UniProt Q13557). The settings on record: at 1 µM.
Calcium/calmodulin-dependent protein kinase type II subunit delta (Homo sapiens), sequence (Q13557 whole entry): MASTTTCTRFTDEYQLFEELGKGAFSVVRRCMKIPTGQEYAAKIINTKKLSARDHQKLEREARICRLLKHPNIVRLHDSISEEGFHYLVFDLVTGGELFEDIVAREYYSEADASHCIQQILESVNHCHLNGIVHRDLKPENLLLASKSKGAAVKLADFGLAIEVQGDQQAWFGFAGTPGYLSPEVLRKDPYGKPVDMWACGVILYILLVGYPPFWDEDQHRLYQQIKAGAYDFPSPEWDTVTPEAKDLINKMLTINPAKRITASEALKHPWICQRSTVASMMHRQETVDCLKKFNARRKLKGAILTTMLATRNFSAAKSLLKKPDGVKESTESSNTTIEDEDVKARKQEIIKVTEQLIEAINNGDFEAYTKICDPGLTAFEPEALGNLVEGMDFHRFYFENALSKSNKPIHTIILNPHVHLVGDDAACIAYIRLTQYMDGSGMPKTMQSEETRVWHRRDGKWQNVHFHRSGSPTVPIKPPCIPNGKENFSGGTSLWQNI
Assay [4] deals with T1, Myotonin-protein kinase (Homo sapiens) (UniProt Q09013).
T1 sequence (whole entry): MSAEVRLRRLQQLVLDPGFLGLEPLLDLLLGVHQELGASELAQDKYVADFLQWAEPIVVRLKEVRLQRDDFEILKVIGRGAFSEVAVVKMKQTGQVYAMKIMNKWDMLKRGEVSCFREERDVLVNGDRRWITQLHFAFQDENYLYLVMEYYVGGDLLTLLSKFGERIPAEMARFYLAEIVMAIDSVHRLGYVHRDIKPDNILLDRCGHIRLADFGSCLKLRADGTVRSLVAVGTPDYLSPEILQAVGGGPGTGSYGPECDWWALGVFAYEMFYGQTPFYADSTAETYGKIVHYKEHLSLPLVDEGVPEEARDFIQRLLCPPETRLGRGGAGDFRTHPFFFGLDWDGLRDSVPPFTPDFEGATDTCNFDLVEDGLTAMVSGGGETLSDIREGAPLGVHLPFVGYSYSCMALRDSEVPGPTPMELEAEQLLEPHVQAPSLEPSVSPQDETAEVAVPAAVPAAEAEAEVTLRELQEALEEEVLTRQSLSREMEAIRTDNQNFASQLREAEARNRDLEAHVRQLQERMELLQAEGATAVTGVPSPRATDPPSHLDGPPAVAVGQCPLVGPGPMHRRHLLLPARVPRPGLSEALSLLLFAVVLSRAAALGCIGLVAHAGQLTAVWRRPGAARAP
The settings on record: at 1 µM.

The target in assay [5] is T1, Myotonin-protein kinase (Homo sapiens). The settings on record: at 10 µM.
Assay [6] has as its target T2, Serine/threonine-protein kinase 17A (Homo sapiens) (UniProt Q9UEE5).
T2 sequence (whole entry): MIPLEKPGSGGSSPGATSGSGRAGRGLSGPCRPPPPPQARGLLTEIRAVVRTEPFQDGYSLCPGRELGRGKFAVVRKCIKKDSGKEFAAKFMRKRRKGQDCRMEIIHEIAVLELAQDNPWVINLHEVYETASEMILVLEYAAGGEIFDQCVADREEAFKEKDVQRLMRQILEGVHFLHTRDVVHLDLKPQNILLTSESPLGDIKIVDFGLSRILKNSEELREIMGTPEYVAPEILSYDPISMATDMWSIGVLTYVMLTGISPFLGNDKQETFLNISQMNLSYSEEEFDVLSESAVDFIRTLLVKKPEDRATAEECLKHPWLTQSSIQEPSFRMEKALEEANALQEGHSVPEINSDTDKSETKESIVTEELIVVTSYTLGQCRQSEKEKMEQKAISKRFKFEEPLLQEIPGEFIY
The settings on record: at 1 µM.

Assay [7] has as its target Calcium/calmodulin-dependent protein kinase type 1 (Homo sapiens) (UniProt Q14012). The settings on record: at 10 µM.
In assay [8] the target is Calcium/calmodulin-dependent protein kinase type II subunit gamma (Homo sapiens) (UniProt Q13555). The settings on record: at 10 µM.
Calcium/calmodulin-dependent protein kinase type II subunit gamma (Homo sapiens), sequence (Q13555 whole entry): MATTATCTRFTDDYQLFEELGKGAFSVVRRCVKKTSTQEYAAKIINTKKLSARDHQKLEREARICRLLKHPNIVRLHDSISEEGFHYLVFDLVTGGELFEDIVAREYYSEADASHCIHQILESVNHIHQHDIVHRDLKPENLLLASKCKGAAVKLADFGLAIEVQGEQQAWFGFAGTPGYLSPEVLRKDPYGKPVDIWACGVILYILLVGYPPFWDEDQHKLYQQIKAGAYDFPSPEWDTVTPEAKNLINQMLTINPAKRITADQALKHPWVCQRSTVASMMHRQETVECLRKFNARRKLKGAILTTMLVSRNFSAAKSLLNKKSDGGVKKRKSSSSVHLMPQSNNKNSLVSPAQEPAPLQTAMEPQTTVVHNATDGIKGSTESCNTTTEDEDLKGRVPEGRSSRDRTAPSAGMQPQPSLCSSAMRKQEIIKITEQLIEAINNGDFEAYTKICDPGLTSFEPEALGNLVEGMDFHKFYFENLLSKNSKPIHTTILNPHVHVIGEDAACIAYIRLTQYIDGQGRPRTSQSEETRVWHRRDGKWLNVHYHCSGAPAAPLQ
Assay [9] addresses Calcium/calmodulin-dependent protein kinase type II subunit delta (Homo sapiens) (UniProt Q13557). The settings on record: at 10 µM.
Assay [10] addresses Death-associated protein kinase 1 (Homo sapiens) (UniProt P53355). The settings on record: at 10 µM.
Assay [11] addresses T3, Discoidin domain-containing receptor 2 (Homo sapiens) (UniProt Q16832).
T3 sequence (whole entry): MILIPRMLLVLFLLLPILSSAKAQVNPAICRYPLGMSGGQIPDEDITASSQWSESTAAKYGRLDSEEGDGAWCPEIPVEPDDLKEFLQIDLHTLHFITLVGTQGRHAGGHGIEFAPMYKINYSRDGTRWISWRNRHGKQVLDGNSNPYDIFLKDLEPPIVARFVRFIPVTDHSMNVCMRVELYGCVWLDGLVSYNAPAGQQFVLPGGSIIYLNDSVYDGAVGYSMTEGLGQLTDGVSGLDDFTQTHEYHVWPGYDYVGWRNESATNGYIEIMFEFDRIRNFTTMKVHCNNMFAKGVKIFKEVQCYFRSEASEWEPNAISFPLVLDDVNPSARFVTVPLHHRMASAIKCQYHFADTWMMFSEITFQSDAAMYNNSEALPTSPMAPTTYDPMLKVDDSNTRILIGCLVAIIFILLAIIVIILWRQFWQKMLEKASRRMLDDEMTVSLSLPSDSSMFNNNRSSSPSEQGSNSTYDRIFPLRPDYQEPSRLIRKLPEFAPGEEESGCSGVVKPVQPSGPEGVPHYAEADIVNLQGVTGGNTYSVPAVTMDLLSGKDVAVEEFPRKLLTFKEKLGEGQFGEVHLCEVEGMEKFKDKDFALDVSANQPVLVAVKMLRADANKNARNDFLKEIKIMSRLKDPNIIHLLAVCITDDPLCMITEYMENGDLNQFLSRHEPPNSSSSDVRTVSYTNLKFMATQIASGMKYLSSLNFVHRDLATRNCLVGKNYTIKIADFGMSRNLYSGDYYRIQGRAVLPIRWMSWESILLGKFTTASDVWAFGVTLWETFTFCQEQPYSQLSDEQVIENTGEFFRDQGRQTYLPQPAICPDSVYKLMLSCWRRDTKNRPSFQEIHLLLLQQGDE
The settings on record: at 1 µM.

The target of assay [12] is T3, Discoidin domain-containing receptor 2 (Homo sapiens). The settings on record: at 10 µM.
Assay [13] has as its target T4, Serine/threonine-protein kinase DCLK2 (Homo sapiens) (UniProt Q8N568).
T4 sequence (whole entry): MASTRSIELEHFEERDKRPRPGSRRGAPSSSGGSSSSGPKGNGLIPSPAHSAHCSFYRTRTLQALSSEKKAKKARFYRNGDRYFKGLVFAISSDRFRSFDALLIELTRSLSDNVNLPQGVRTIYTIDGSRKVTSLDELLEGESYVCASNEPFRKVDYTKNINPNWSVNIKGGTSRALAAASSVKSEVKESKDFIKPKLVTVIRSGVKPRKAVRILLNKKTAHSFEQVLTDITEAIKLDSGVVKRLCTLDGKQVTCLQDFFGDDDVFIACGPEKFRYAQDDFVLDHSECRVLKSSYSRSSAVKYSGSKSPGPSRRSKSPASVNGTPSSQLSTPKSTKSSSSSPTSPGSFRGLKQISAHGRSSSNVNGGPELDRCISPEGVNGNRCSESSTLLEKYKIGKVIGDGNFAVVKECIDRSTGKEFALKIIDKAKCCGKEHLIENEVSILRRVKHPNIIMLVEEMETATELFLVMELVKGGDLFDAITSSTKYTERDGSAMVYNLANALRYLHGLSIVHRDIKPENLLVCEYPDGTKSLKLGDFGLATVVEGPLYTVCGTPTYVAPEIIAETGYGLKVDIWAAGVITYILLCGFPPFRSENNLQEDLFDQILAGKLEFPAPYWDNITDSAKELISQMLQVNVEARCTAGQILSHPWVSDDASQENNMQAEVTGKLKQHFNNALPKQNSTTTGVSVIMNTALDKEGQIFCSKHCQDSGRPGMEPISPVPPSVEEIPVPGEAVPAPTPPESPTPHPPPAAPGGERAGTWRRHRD
The settings on record: at 1 µM.

Assay [14] concerns the target Calcium/calmodulin-dependent protein kinase type II subunit gamma (Homo sapiens) (UniProt Q13555). The settings on record: at 1 µM.
Assay [15] concerns the target T5, Calcium/calmodulin-dependent protein kinase type IV (Homo sapiens) (UniProt Q16566).
T5 sequence (whole entry): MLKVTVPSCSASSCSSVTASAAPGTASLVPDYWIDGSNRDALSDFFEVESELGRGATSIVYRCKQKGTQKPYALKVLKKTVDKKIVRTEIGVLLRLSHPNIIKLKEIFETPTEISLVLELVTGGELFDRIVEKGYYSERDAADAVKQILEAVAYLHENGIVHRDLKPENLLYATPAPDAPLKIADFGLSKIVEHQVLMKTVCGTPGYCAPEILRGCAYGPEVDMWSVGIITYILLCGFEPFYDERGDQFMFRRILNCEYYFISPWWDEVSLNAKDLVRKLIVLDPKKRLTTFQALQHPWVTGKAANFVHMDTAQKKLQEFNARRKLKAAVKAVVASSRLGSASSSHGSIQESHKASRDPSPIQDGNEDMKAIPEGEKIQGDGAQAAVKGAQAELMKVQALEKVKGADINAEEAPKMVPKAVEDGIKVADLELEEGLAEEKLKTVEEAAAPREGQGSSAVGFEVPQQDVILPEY
The settings on record: at 10 µM.

Assay [16] deals with Death-associated protein kinase 2 (Homo sapiens) (UniProt Q9UIK4). The settings on record: at 1 µM.
Death-associated protein kinase 2 (Homo sapiens), sequence (Q9UIK4 whole entry, looked up): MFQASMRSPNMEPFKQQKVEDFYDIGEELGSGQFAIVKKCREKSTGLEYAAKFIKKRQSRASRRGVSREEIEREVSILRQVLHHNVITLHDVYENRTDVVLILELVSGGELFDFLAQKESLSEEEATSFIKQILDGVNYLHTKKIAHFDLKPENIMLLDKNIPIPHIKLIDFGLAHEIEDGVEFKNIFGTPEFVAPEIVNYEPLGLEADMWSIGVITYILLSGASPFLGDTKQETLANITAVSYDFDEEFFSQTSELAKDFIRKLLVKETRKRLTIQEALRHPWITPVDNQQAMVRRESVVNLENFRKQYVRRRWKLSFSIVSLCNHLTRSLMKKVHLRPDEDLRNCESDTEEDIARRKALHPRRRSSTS
Assay [17] shares this target. The settings on record: at 10 µM.
For assay [18], the target named is T4, Serine/threonine-protein kinase DCLK2 (Homo sapiens). The settings on record: at 10 µM.
The target of assay [19] is T5, Calcium/calmodulin-dependent protein kinase type IV (Homo sapiens). The settings on record: at 1 µM.

Usually residual activity stands for the signal under treatment as a percentage of the control signal.

Calcium/calmodulin-dependent protein kinase type 1 (Homo sapiens), sequence (Q14012 whole entry, looked up): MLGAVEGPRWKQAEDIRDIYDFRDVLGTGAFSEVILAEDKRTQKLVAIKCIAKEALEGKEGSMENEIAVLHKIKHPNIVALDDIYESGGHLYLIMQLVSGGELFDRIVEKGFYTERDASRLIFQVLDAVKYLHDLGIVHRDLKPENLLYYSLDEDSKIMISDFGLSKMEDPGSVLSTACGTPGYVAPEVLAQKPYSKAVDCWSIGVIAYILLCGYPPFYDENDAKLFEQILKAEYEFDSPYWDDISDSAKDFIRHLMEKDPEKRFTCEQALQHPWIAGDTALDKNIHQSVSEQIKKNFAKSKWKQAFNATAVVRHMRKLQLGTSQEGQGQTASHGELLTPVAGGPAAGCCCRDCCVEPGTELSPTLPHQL
Death-associated protein kinase 1 (Homo sapiens), sequence (P53355 whole entry, looked up, the tested form may be a part): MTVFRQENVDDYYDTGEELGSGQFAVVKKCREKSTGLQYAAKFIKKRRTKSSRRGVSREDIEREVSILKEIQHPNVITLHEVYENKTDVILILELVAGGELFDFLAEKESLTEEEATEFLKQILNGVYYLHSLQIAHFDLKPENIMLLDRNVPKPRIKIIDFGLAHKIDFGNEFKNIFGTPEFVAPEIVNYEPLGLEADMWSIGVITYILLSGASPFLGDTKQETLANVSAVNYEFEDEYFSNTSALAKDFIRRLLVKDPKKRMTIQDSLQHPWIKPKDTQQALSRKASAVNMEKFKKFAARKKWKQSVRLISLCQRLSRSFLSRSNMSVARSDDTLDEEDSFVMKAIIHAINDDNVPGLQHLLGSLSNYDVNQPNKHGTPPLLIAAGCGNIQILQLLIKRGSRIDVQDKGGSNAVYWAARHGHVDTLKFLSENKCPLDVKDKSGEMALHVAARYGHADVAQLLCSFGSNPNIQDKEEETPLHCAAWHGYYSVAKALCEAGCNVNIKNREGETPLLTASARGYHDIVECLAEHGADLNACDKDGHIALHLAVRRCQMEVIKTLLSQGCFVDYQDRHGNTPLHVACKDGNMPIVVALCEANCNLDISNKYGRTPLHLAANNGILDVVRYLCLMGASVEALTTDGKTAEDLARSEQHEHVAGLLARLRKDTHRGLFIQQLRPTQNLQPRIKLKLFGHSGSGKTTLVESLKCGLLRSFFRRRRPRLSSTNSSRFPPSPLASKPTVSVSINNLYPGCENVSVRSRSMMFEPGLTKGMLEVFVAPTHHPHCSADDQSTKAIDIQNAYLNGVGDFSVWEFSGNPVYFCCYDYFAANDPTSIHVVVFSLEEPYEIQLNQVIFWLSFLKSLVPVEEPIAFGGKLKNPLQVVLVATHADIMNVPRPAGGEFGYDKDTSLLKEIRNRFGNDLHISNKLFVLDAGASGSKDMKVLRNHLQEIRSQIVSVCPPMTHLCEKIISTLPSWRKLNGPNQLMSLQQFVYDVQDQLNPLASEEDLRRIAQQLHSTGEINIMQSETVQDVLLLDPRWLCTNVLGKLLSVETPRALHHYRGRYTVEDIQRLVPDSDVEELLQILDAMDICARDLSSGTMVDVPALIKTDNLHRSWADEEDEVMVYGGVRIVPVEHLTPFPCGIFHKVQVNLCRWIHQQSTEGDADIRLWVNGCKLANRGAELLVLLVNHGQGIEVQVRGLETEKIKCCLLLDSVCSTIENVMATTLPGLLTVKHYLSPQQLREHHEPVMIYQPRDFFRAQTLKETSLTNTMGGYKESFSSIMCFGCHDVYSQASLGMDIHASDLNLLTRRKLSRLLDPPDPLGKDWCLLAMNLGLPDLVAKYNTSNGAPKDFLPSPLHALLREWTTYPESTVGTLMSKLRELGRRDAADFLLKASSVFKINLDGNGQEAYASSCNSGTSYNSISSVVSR
Calcium/calmodulin-dependent protein kinase type II subunit beta (Homo sapiens), sequence (Q13554 whole entry): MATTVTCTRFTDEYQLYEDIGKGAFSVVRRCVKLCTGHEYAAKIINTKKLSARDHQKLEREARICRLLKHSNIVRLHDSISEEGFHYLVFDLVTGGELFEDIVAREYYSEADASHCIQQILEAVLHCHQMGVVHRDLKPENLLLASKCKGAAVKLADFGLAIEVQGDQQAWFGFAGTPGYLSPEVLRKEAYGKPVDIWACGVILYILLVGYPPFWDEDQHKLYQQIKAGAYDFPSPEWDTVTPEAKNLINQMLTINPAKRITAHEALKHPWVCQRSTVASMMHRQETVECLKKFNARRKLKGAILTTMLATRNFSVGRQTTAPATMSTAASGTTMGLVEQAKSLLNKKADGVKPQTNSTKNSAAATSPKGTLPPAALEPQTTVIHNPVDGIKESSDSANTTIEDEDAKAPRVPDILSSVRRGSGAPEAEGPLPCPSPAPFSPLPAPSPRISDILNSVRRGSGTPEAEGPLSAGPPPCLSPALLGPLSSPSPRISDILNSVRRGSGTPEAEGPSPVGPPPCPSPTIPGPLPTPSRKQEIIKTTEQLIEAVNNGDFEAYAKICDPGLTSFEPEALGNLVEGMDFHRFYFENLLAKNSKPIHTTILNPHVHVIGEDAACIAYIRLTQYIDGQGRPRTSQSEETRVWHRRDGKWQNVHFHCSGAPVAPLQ

As for `CN([C@@H](Cc1ccc(OS(=O)(=O)c2cccc3cnccc23)cc1)C(=O)N1CCN(c2ccccc2)CC1)S(=O)(=O)c1cccc2cnccc12`, the residual activity in [1] is 100%; in assay [2], 78%; in assay [3], 99%; in assay [4] it was 135%; in assay [5], 115%; in [6] it was 117%.

Take `O=C1Nc2ccccc2/C1=C\c1c(Cl)[nH]c2ccccc12`: the residual activity in assay [7] was 51%; in assay [2], 25%; in assay [8], 39%; in assay [3], 87%; in assay [9], 34%; in assay [10], 83%. Moreover, the values for the residual activity in assay [4] and in assay [6] were 119% and 83%, respectively.

For the compound `COc1ccc(Cl)cc1NC(=O)Nc1cc(C)nc2ccccc12`, the residual activity came to 88% in [1]; 72% in assay [2]; 66% in [10]; 83% in assay [11]; 39% in assay [12]; 94% in [4]. The residual activity in [6] stood at 97%.

On to `CCOc1nc(NC(=O)Cc2cc(OC)ccc2OC)cc(N)c1C#N`, for which the residual activity in assay [7] was 78%; in [13], 138%.

On to `Nc1nc(Nc2ccc(S(N)(=O)=O)cc2)nn1C(=O)c1c(F)cccc1F`, for which the residual activity in assay [7] amounted to 60%; in [2], 43%; in assay [14], 73%; in [8] it was 19%; in [3], 75%; in assay [9], 31%. Further, the residual activity in assay [15] was found to be 64%; in [10], 96%; in assay [16] it was 97%; in assay [17], 77%; in assay [13] it was 68%; in assay [18], 25%. Further, the residual activity in assay [6] was 77%.

Consider `Cc1cc(C)c(/C=C2\C(=O)Nc3ccccc32)[nH]1`, for which the residual activity was 32% in [14]; -1% in [8]; 38% in assay [3]; 9% in [9]; 104% in assay [19]; 60% in assay [15]. Further, the residual activity in [6] turned out to be 26%.

With `CCCCc1c(-c2ccc(O)cc2)[nH]c2nccnc12`, the residual activity amounted to 71% in assay [7]; 77% in assay [1]; 51% in assay [2]; 62% in assay [3]; 22% in [9]; 89% in assay [16]. Besides, the residual activity was 96% in assay [17], 71% in assay [11], 36% in [12] and 77% in assay [6].

For `O=C1NC(=O)C(c2c[nH]c3ccccc23)=C1c1c[nH]c2ccccc12`, the residual activity in [7] came out at 57%; in assay [1] it was 68%; in assay [2] it was 13%; in assay [14], 40%; in assay [8], 4%; in [3], 28%. The residual activity came out at 4% in assay [9]; 100% in assay [19]; 54% in assay [15]; 58% in assay [17]; 67% in [6].

Turning to `N#C/C(=C1/Nc2ccccc2S1)c1ccnc(NCCc2cccnc2)n1`, the residual activity in assay [2] was 25%; in [14], 80%; in assay [8] it was 21%; in assay [3], 83%; in [9], 24%; in assay [19], 88%. Moreover, the values for the residual activity in [15], in assay [5] and in assay [6] were 34%, 78% and 60%, respectively.

`O=C(Nc1nc2ccccc2n1CCN1CCOCC1)c1cccc([N+](=O)[O-])c1`: the residual activity in [1] stood at 83%; in [2], 83%; in [8], 76%; in assay [3], 103%; in assay [9], 85%; in assay [19] it was 115%. The residual activity in [15] stood at 53%; in assay [10] it was 73%; in assay [11], 110%; in assay [12] it was 112%; in assay [6], 104%.

Regarding `O=S(=O)(NCCNC/C=C/c1ccc(Br)cc1)c1cccc2cnccc12`, the residual activity amounted to 76% in assay [1]; 29% in assay [2]; 100% in [14]; 41% in assay [8]; 35% in assay [9]; 100% in assay [18].
